How the values were obtained:
Type in all cases: functional
Plasmodium falciparum [1] = assay: GSK_TCMDC: Inhibition of Plasmodium falciparum 3D7 in whole red blood cells, using parasite LDH activity as an index of growth. Test compounds present at 2uM
Plasmodium falciparum [2] = assay: GSK_TCMDC: Inhibition of Plasmodium falciparum Dd2 in whole red blood cells, using parasite LDH activity as an index of growth. Test compounds present at 2uM
HepG2 = assay: GSK_TCMDC: Percent inhibition of human HepG2 cell line. Test compounds present at 10uM.

SMILES	Inhibition (Plasmodium falciparum [1])	Inhibition (Plasmodium falciparum [2])	Inhibition (HepG2)
O=C(/C=C/c1ccc(Cl)c(Cl)c1)NCCCCCCN1CCCN(C(=O)Nc2ccc(F)c(Cl)c2)CC1	98%	1%	30%
COc1cc(NC(=O)/C=C/c2cccc3ccoc23)ccc1OCCN(C(C)C)C(C)C.Cl	90%	5%	22%
CCCCCN1C(=O)N(c2ccc(Cl)c(Cl)c2)C(N(O)C(=O)Nc2ccc(Cl)c(Cl)c2)C1(C)C (stereo not drawn)	94%	99%	0%
Cl.Nc1c2c(nc3cc(NC(=O)c4ccc([N+](=O)[O-])cc4)ccc13)CCCC2	100%	58%	11%
CCNc1cc(C)nc(Nc2ccc(NC(=O)c3ccccc3Br)cc2)n1	100%	56%	46%
CC(C)(C)Nc1cc(C2CC2)nc(-c2ccccn2)n1	88%	75%	0%
COc1ccc(-c2cccc(NC(=O)c3ccc(Cl)cc3)c2)cc1CN1CCNCC1.O=C(O)C(F)(F)F	96%	22%	52%
O=C(Nc1cccc(-c2ccc(-c3nc4ccccc4[nH]3)cc2)c1)Nc1ccc(F)c(F)c1F	100%	38%	45%
CCc1cn2c3c(cc(C(=O)N[C@@H](Cc4ccccc4)[C@H](O)CNC4CC4)cc13)N(CC)S(=O)(=O)CC2.O=CO	98%	99%	13%
O=C(c1cc2c(s1)-c1cccc(Cl)c1SC2)N1CCN(c2ccncc2)CC1	94%	36%	45%
CN1CCC(N(C)C(=O)C=Cc2cn(-c3ccccc3)nc2-c2cc3ccccc3o2)CC1.Cl	92%	5%	38%
Cc1ccc(Nc2nc(C)cc(NC3CCN(C)CC3)n2)cc1	100%	21%	14%
COc1ccc(-c2ccc(NC(=O)c3cccc(C#N)c3)cc2)cc1CN1CCN(C)CC1.O=C(O)C(F)(F)F	100%	59%	26%
Cl.N#Cc1ccc2c(c1)CCN(CCC1CCC(NC(=O)c3cc4ccccc4[nH]3)CC1)CC2 (stereo not drawn)	89%	25%	17%
CN(C)C(S)=NN=Cc1cccc(O)c1O	91%	55%	11%
Cc1cccc2nc(-c3cccc(-c4ccc(CNCCc5ccncc5)cc4)c3)[nH]c12.O=C(O)C(F)(F)F	100%	100%	40%
CCNc1cc(C(=O)N[C@@H](Cc2ccccc2)[C@H](O)CNC(C)Cc2cccc(Cl)c2)cc(N2CCCCS2(=O)=O)c1.Cl (stereo partly drawn)	98%	77%	0%
COc1ccc2nccc([C@@H](O)CN3CCC(NC(=O)c4ccc5nc(-n6cccc6)sc5c4)CC3)c2c1	90%	40%	26%
CC1(C)N=C(N)N=C(N)N1c1ccc(Cl)cc1.O=C(O)c1cc2ccccc2c(Cc2c(O)c(C(=O)O)cc3ccccc23)c1O	95%	4%	42%
CCCCCCc1c(C)nc2cc(OC)ccc2c1O	97%	97%	10%
N#Cc1ccc(CN2CCC(Oc3ccc(NC(=O)c4ccccc4)cc3Cl)CC2)cc1.O=C(O)C(F)(F)F	84%	65%	21%

SMILES	Inhibition (Plasmodium falciparum [1])	Inhibition (Plasmodium falciparum [2])	Inhibition (HepG2)
COc1ccc(-c2cccc(CNC3CCN(C)CC3)c2)cc1S(=O)(=O)NCc1ccccc1.O=C(O)C(F)(F)F	90%	22%	18%
COc1ccc2nc(NC(N)=NC(=O)Nc3ccccc3)nc(C)c2c1	90%	15%	3%
COc1cc2nc(Nc3ccc(N4CCOCC4)cc3)nc(N)c2cc1OC.Cl	95%	10%	8%
Cc1cccc(CN2CCC(C(=O)Nc3ccc(-c4nc5ccccc5[nH]4)cc3)CC2)n1	96%	3%	0%
COc1ccc(-c2ccc(CNC(=O)c3ccc(C#N)cc3)c(F)c2)cc1CN1CCCN(C)CC1.O=C(O)C(F)(F)F	90%	1%	6%
Cc1cc(N[C@@H](Cc2ccccc2)C(=O)NC2CCCC2)nc(NCCCOC(C)C)n1.O=C(O)C(F)(F)F	92%	43%	0%
O=C(O)C(F)(F)F.c1ccc2[nH]c(-c3ccc(-c4ccc(CNC5CC5)cc4)s3)nc2c1	91%	19%	25%
O=C(Nc1cccc(-c2ccc(-c3nc4cc(F)ccc4[nH]3)cc2)c1)c1ccoc1	85%	6%	39%
CCCCc1ccc2ncc(C(=O)OCC)c(O)c2c1	95%	96%	3%
COc1ccc2nccc([C@@H](O)CN3CCC(NC(=O)c4ccc(OC)c(N)c4)CC3)c2c1.CS(=O)(=O)O	93%	0%	9%
Cc1ccccc1C(O)CNc1ccnc(Nc2cccc(C#N)c2)n1 (stereo not drawn)	94%	12%	22%
Br.N=c1sc2ccccc2n1CC(O)c1ccc(Cl)c(Cl)c1 (stereo not drawn)	99%	74%	4%
O=C(NC1CCC(N2CCC(c3ccccc3C(F)(F)F)CC2)CC1)c1cc2ccccc2[nH]1 (stereo not drawn)	100%	98%	80%
C=CCC(C(=O)Nc1ccnc2ccc(OC)cc12)C1CCN(CCCCCCC)CC1 (stereo not drawn)	86%	84%	20%
COc1ccc(OCCCN2CCN(CC(c3ccc(F)cc3)N3CCN(C(C)C)CC3)CC2)c2ccccc12.O=C(O)C(F)(F)F (stereo not drawn)	100%	32%	30%
Cc1cc(OCCCN2CCC(NS(=O)(=O)c3ccc(C(F)(F)F)cc3)CC2)c2ccccc2n1	95%	24%	12%
COc1cccc(Nc2c(C(N)=O)cnc3ccc(-c4ccc([S+](C)[O-])cc4)cc23)c1.O=C(O)C(F)(F)F (stereo not drawn)	96%	100%	0%
Cc1cccc2nc(-c3cccc(-c4ccc(NC(=O)c5ccoc5)cc4)c3)[nH]c12	99%	56%	65%
CCOC(=O)c1ccc(NC(=O)Nc2cccc(-c3ccc(-c4nc5cccc(C)c5[nH]4)s3)c2)cc1	100%	99%	44%
O=C(/C=C/c1ccc(Cl)c(Cl)c1)NCCCCCN1CCCC(CNC(=O)Nc2ccc(Oc3ccccc3)cc2)C1 (stereo not drawn)	99%	6%	26%
O=C(Nc1ccc(Br)cc1)N(CCN1CCOCC1)CC(O)COCc1ccc(Cl)c(Cl)c1.O=C(O)C(F)(F)F (stereo not drawn)	94%	52%	16%

SMILES	Inhibition (Plasmodium falciparum [1])	Inhibition (Plasmodium falciparum [2])	Inhibition (HepG2)
COc1ccc(CN2CCCN(Cc3cccc(NC(=O)c4cc5ccccc5s4)c3)CC2)cc1.O=C(O)C(F)(F)F	94%	32%	32%
O=S(=O)(c1ccccc1OC(F)(F)F)C1CC2CCC(C1)N2S(=O)(=O)c1cccc(C(F)(F)F)c1 (stereo not drawn)	99%	99%	5%
O=C(Nc1ccc(-c2nc3ccccc3[nH]2)cc1)c1ccc(N2CCCC2)c([N+](=O)[O-])c1	100%	95%	43%
CC(=O)Nc1nc(C(=O)Nc2cccc(-c3ccc(-c4nc5cc(F)ccc5[nH]4)cc3)c2)cs1	100%	32%	54%
Cc1ccc(-c2cnc(N)c3cc(-c4ccnc(N)n4)ccc23)cc1	99%	94%	41%
Cc1nn(-c2ccccc2)nc1C(=O)NC1CCN(CCNC(=O)c2ccc(Cl)c(Cl)c2)CC1.O=C(O)C(F)(F)F	89%	5%	15%
CCNCc1cccc(-c2ccc3ccnc(N)c3c2)c1	100%	98%	17%
O=C(CSc1nc2ccccc2c(=O)n1C1CC1)Nc1cc(C(F)(F)F)ccc1Cl	97%	96%	5%
N#CC(NC(=O)C=Cc1ccccc1)c1ccccc1 (stereo not drawn)	95%	3%	3%
Cc1cc(-c2cc3nc4c(c(O)n3n2)CCCC4)c(C)o1	94%	82%	4%
CCN(CC)CCN(Cc1ccc(-c2ccc(C(F)(F)F)cc2)cc1)C(=O)Cn1c(CCc2ccc(F)c(F)c2)cc(=O)c2ccccc21.O=C(O)C(O)C(O)C(=O)O	95%	26%	23%
COc1cc(F)c2ncc(Cl)c(CCN3CCC(NCc4ccc5c(n4)NC(=O)CO5)CC3)c2c1.Cl	89%	19%	20%
CC1CCCCN1CCCNC(=O)c1cccc(-c2cc3cc(Cl)c(Cl)cc3[nH]2)c1.O=C(O)C(F)(F)F (stereo not drawn)	94%	7%	22%
CCN(CC)CCCN(CCCN(CC)CC)c1cc(C)nc(Nc2ccc(Cl)cc2)n1.O=C(O)C(=O)O	100%	7%	11%
CCOc1cc(C)ccc1C1CCN(CCCCNC(=O)c2cccc(-c3ccc(C(F)(F)F)cc3)c2)CC1	99%	55%	39%
COc1ccc(CN2CCCN(Cc3cccc(NC(=O)c4ccc(Cl)c(Cl)c4)c3)CC2)cc1.O=C(O)C(F)(F)F	86%	19%	38%
O=C(NCCCCCN1CCC(c2c[nH]c3ccccc23)CC1)Nc1cccc(Cl)c1	86%	0%	36%
CN(C)CCOc1ccc(-c2cc(-c3ccnc(N)n3)c(-c3ccc(Cl)c(O)c3)o2)cc1	100%	91%	14%
N#Cc1ccc(-c2ccc(C(=O)NCCCCN3CCC(c4ccncc4)CC3)cc2)cc1	94%	16%	34%
